# From the supplement of paper PMC8728848
# Only a selection was taken, and the strongest signals are over-represented in it overall.
# Legend:
# Assay in all cases: glycan array binding signal (z-score within array); higher = stronger binding
# Details in all cases: glycan notation: IUPAC condensed, linker removed
# [1] = target: Fuc(a1-2)Gal(b1-3)GalNAc(a1-3)[Fuc(a1-2)]Gal(b1-4)Glc
# In short: (§1)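 The binding signal is a Z-score computed within each array and averaged over linkers. Arrays of the same protein sequence at different concentrations or buffers were also averaged together. Data originate from 3228 arrays in the Consortium for Functional Glycomics database, kept only where the protein sequence was available.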
# [2] = target: Fuc(a1-2)Gal(b1-3)[Fuc(a1-4)]GlcNAc(b1-2)Man(a1-3)[Fuc(a1-2)Gal(b1-3)[Fuc(a1-4)]GlcNAc(b1-2)Man(a1-3)]Man(b1-4)GlcNAc(b1-4)GlcNAc
# In short: as §1
# [3] = target: Fuc(a1-2)Gal(b1-4)Fuc(a1-3)]GlcNAc(b1-2)Man(a1-3)[Fuc(a1-2)Gal(b1-4)[Fuc(a1-3)]GlcNAc(b1-2)Man(a1-6)]Man(b1-4)GlcNAc(b1-4)GlcNAc
# In short: as §1
# [4] = target: Fuc(a1-2)Gal(b1-4)GlcNAc(b1-3)Gal(b1-4)GlcNAc
# In short: as §1
# [5] = target: Fuc(a1-2)Gal(b1-4)GlcNAc(b1-3)Gal(b1-4)GlcNAc(b1-3)Gal(b1-4)GlcNAc
# In short: as §1
# [6] = target: Fuc(a1-2)Gal(b1-4)GlcNAc(b1-3)[Fuc(a1-3)[Gal(b1-4)]GlcNAc(b1-6)]Gal(b1-4)Glc
# In short: as §1
# [7] = target: Fuc(a1-2)[Gal(a1-4)]Gal(b1-4)GlcNAc
# In short: as §1
# [8] = target: Fuc(a1-2)[GalNAc(a1-3)]Gal(b1-3)GalNAc(a1-3)[Fuc(a1-2)]Gal(b1-4)GlcNAc
# In short: as §1
# [9] = target: Fuc(a1-2)[GalNAc(a1-3)]Gal(b1-3)GlcNAc(b1-6)GalNAc
# In short: as §1
# [10] = target: Fuc(a1-3)[Gal(b1-4)]GlcNAc(b1-3)Gal(b1-3)[Fuc(a1-4)]GlcNAc
# In short: as §1
# [11] = target: Gal(a1-4)Gal(b1-3)GlcNAc(b1-2)Man(a1-3)[Gal(a1-4)Gal(b1-3)GlcNAc(b1-2)Man(a1-6)]Man(b1-4)GlcNAc(b1-4)GlcNAc
# In short: as §1
# Gal(b1-3)GalNAc(b1-3)Gal = target: Gal(b1-3)GalNAc(b1-3)Gal
# In short: as §1
# [12] = target: Gal(b1-3)GlcNAc(b1-3)Gal(b1-4)Glc
# In short: as §1
# [13] = target: Gal(b1-3)[Fuc(a1-4)]GlcNAc(b1-3)Gal(b1-3)[Fuc(a1-4)]GlcNAc
# In short: as §1
# [14] = target: Gal(b1-4)GalNAc(a1-3)[Fuc(a1-2)]Gal(b1-4)GlcNAc
# In short: as §1
# [15] = target: Gal(b1-4)GlcNAc(b1-2)[Gal(b1-4)GlcNAc(b1-4)]Man(a1-3)[Gal(b1-4)GlcNAc(b1-2)Man(a1-6)]Man(b1-4)GlcNAc(b1-4)GlcNAc
# In short: as §1
# [16] = target: Gal(b1-4)GlcNAc(b1-3)Gal(b1-3)GalNAc
# In short: as §1
# [17] = target: Gal(b1-4)GlcNAc(b1-3)Gal(b1-4)GlcNAc(b1-2)[Gal(b1-4)GlcNAc(b1-3)Gal(b1-4)GlcNAc(b1-6)]Man(a1-6)[Gal(b1-4)GlcNAc(b1-3)Gal(b1-4)GlcNAc(b1-2)Man(a1-3)]Man(b1-4)GlcNAc(b1-4)[Fuc(a1-6)]GlcNAc
# In short: as §1
# [18] = target: Gal(b1-4)GlcNAc(b1-3)Gal(b1-4)GlcNAc(b1-3)Gal(b1-4)GlcNAc(b1-2)Man(a1-3)[Gal(b1-4)GlcNAc(b1-3)Gal(b1-4)GlcNAc(b1-3)Gal(b1-4)GlcNAc(b1-2)Man(a1-6)]Man(b1-4)GlcNAc(b1-4)GlcNAc
# In short: as §1
# [19] = target: Gal(b1-4)GlcNAc(b1-3)Gal(b1-4)GlcNAc(b1-3)Gal(b1-4)GlcNAc(b1-2)[Gal(b1-4)GlcNAc(b1-3)Gal(b1-4)GlcNAc(b1-3)Gal(b1-4)GlcNAc(b1-6)]Man(a1-6)[Gal(b1-4)GlcNAc(b1-3)Gal(b1-4)GlcNAc(b1-3)Gal(b1-4)GlcNAc(b1-2)Man(a1-3)]Man(b1-4)GlcNAc(b1-4)[Fuc(a1-6)]GlcNAc
# In short: as §1
# [20] = target: Gal(b1-4)GlcNAc(b1-3)Gal(b1-4)GlcNAc(b1-6)[Gal(b1-3)]GalNAc
# In short: as §1
# [21] = target: Gal(b1-4)GlcNAc(b1-3)[GlcNAc(b1-6)]Gal(b1-4)GlcNAc
# In short: as §1
# Gal3S(b1-4)Glc6S = target: Gal3S(b1-4)Glc6S
# In short: as §1
# [22] = target: Gal3S(b1-4)[Fuc(a1-3)]Glc6S
# In short: as §1
# Gal3S4S(b1-4)GlcNAc = target: Gal3S4S(b1-4)GlcNAc
# In short: as §1
# GalNAc(a1-3)Gal = target: GalNAc(a1-3)Gal
# In short: as §1
# [23] = target: GalNAc(a1-3)GalNAc(b1-3)Gal(a1-4)Gal(b1-4)Glc
# In short: as §1
# [24] = target: GalNAc(b1-3)Gal(a1-4)Gal(b1-4)GlcNAc(b1-3)Gal(b1-4)Glc
# In short: as §1
# Glc(a1-4)Glc = target: Glc(a1-4)Glc
# In short: as §1
# Glc(a1-6)Glc(a1-6)Glc = target: Glc(a1-6)Glc(a1-6)Glc
# In short: as §1
# [25] = target: GlcA3S(b1-3)Gal(b1-4)GlcNAc(b1-2)Man
# In short: as §1
# [26] = target: GlcA3S(b1-3)Gal(b1-4)GlcNAc(b1-3)Gal(b1-4)Glc
# In short: as §1
# [27] = target: GlcNAc(a1-4)Gal(b1-4)GalNAc
# In short: as §1
# [28] = target: GlcNAc(a1-4)Gal(b1-4)GlcNAc(b1-3)Gal(b1-4)[Fuc(a1-3)]GlcNAc(b1-3)Gal(b1-4)[Fuc(a1-3)]GlcNAc
# In short: as §1
# [29] = target: GlcNAc(b1-2)[GlcNAc(b1-4)]Man(a1-3)[GlcNAc(b1-4)][GlcNAc(b1-2)[GlcNAc(b1-6)]Man(a1-6)]Man(b1-4)GlcNAc(b1-4)[Fuc(a1-6)]GlcNAc
# In short: as §1
# [30] = target: GlcNAc(b1-3)Gal(b1-4)GlcNAc(b1-3)Gal(b1-4)GlcNAc(b1-3)Gal(b1-4)GlcNAc(b1-2)Man(a1-3)[GlcNAc(b1-3)Gal(b1-4)GlcNAc(b1-3)Gal(b1-4)GlcNAc(b1-3)Gal(b1-4)GlcNAc(b1-2)Man(a1-6)]Man(b1-4)GlcNAc(b1-4)GlcNAc
# In short: as §1
# GlcNAc(b1-6)GalNAc = target: GlcNAc(b1-6)GalNAc
# In short: as §1
# [31] = target: Man(a1-3)[Man(a1-6)]Man(b1-4)GlcNAc(b1-4)[Fuc(a1-6)]GlcNAc
# In short: as §1
# [32] = target: Neu5Ac(a2-3)Gal(b1-3)GlcNAc(b1-2)Man
# In short: as §1
# [33] = target: Neu5Ac(a2-3)Gal(b1-3)GlcNAc(b1-2)Man(a1-3)[GlcNAc(b1-4)][Neu5Ac(a2-3)Gal(b1-3)GlcNAc(b1-2)Man(a1-6)]Man(b1-4)GlcNAc(b1-4)GlcNAc
# In short: as §1
# [34] = target: Neu5Ac(a2-3)Gal(b1-3)GlcNAc(b1-3)GalNAc
# In short: as §1
# [35] = target: Neu5Ac(a2-3)Gal(b1-3)GlcNAc(b1-6)GalNAc
# In short: as §1
# [36] = target: Neu5Ac(a2-3)Gal(b1-3)[Fuc(a1-4)]GlcNAc
# In short: as §1
# [37] = target: Neu5Ac(a2-3)Gal(b1-4)GlcNAc(b1-2)Man(a1-3)[Neu5Ac(a2-6)Gal(b1-4)GlcNAc(b1-2)Man(a1-6)]Man(b1-4)GlcNAc(b1-4)GlcNAc
# In short: as §1
# [38] = target: Neu5Ac(a2-3)Gal(b1-4)GlcNAc(b1-3)Gal
# In short: as §1
# [39] = target: Neu5Ac(a2-3)Gal(b1-4)GlcNAc(b1-3)Gal(b1-4)GlcNAc(b1-6)[Gal(b1-3)]GalNAc
# In short: as §1
# [40] = target: Neu5Ac(a2-6)Gal(b1-4)GlcNAc(b1-2)Man(a1-3)[Neu5Ac(a2-6)Gal(b1-4)GlcNAc(b1-2)Man(a1-6)]Man(b1-4)GlcNAc(b1-4)GlcNAc
# In short: as §1
# [41] = target: Neu5Ac(a2-6)GlcNAc(b1-4)GlcNAc(b1-4)GlcNAc
# In short: as §1
# Neu5Ac(b2-6)GalNAc = target: Neu5Ac(b2-6)GalNAc
# In short: as §1
# [42] = target: Neu5Gc(a2-3)Gal(b1-3)GlcNAc
# In short: as §1
# [43] = target: Neu5Gc(a2-3)Gal(b1-4)GlcNAc
# In short: as §1
# Neu5Gc(a2-6)GalNAc = target: Neu5Gc(a2-6)GalNAc
# In short: as §1
binder,measurement,setting,value
Epa11 (Candida glabrata) (protein) MGSSHHHHHHSSGLVPRGSHMASSNAPNYPVGCSPSVGTQLTPGLSLEVYAYPMDGNNGYCWNATYKDPEFPRSGYLKNKLLGKADGVVGPLNFLAKNKDCSPKVDTLPAGFNFPQPITVTNFTMVLFGYLAPKQSGKYTFKLLADDLLLLNLGATNAFDCCNREATKNNLGEFLAYNLWPNQDKNVTVYLEKGVYYPLRLFFNNRDGGSQLDFSYYFNDSPAPLTDFSGMFFSVPDGAECPARI,glycan array binding signal (z-score),[1],-0.518
same,glycan array binding signal (z-score),[2],-0.183
same,glycan array binding signal (z-score),[3],2.88
same,glycan array binding signal (z-score),[4],-0.92
same,glycan array binding signal (z-score),[5],-0.015
same,glycan array binding signal (z-score),[6],0.437
same,glycan array binding signal (z-score),[7],0.294
same,glycan array binding signal (z-score),[8],-0.24
same,glycan array binding signal (z-score),[9],-0.276
same,glycan array binding signal (z-score),[10],-0.232
same,glycan array binding signal (z-score),[11],1.7
same,glycan array binding signal (z-score),Gal(b1-3)GalNAc(b1-3)Gal,-0.185
same,glycan array binding signal (z-score),[12],-0.214
same,glycan array binding signal (z-score),[13],2.35
same,glycan array binding signal (z-score),[14],-0.453
same,glycan array binding signal (z-score),[15],-0.412
same,glycan array binding signal (z-score),[16],-0.415
same,glycan array binding signal (z-score),[17],1.98
same,glycan array binding signal (z-score),[18],2.67
same,glycan array binding signal (z-score),[19],1.94
same,glycan array binding signal (z-score),[20],1.77
same,glycan array binding signal (z-score),[21],-0.836
same,glycan array binding signal (z-score),Gal3S(b1-4)Glc6S,0.304
same,glycan array binding signal (z-score),[22],1.71
same,glycan array binding signal (z-score),Gal3S4S(b1-4)GlcNAc,-0.9
same,glycan array binding signal (z-score),GalNAc(a1-3)Gal,-0.428
same,glycan array binding signal (z-score),[23],-0.437
same,glycan array binding signal (z-score),[24],-0.094
same,glycan array binding signal (z-score),Glc(a1-4)Glc,-1.42
same,glycan array binding signal (z-score),Glc(a1-6)Glc(a1-6)Glc,-0.516
same,glycan array binding signal (z-score),[25],0.356
same,glycan array binding signal (z-score),[26],-0.579
same,glycan array binding signal (z-score),[27],-0.891
same,glycan array binding signal (z-score),[28],0.211
same,glycan array binding signal (z-score),[29],2.33
same,glycan array binding signal (z-score),[30],-0.16
same,glycan array binding signal (z-score),GlcNAc(b1-6)GalNAc,-0.586
same,glycan array binding signal (z-score),[31],5.52
same,glycan array binding signal (z-score),[32],-0.819
same,glycan array binding signal (z-score),[33],2.81
same,glycan array binding signal (z-score),[34],0.127
same,glycan array binding signal (z-score),[35],0.52
same,glycan array binding signal (z-score),[36],-0.534
same,glycan array binding signal (z-score),[37],-0.573
same,glycan array binding signal (z-score),[38],-0.477
same,glycan array binding signal (z-score),[39],-0.079
same,glycan array binding signal (z-score),[40],-0.433
same,glycan array binding signal (z-score),[41],-0.053
same,glycan array binding signal (z-score),Neu5Ac(b2-6)GalNAc,-0.375
same,glycan array binding signal (z-score),[42],0.029
same,glycan array binding signal (z-score),[43],-0.644
same,glycan array binding signal (z-score),Neu5Gc(a2-6)GalNAc,-0.604
